This passage reports inhibition results from PubChem BioAssay AID651821 (The Scripps Research Institute Molecular Screening Center, 2012).

As usually defined, the inhibition is the change of the read-out against control, counted positive when it falls.

About 4,700 (1.3%) of roughly 370,000 compounds were called active.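 Rule for the calls: active = inhibition above the plate cutoff, the mean of all test compounds on that plate plus 3 SD (cut at about 35% in these data); inactive = the rest.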 Many of the other results were omitted from the sample, so actives are more common in it than they were.

This test in a line: small molecules binding CAG repeat RNA – biochemical, fluorescence, primary screen (AID 651821).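 Note: 0% = DMSO alone and 100% = 100 µM mitoxantrone as full dye displacement; higher means more dye released from RNA so lower well fluorescence.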 The note with it: r(CAG) RNA repeat, TO-PRO-1 dye displacement fluorescence; at 3 µM; active compounds read high.
As to `CCC(C)NC1(c2ccccc2)CCCCC1` (stereo not given), the inhibition was 2.27% (inactive).

Consider `CS(=O)(=O)N1CCC2CCNC2C1` (stereo not given), for which the inhibition was 0.17% (inactive).

`Cc1ccccc1CCC[C@@H](CC1CCCCC1)CN(C)C(=O)Oc1ccccc1`: the inhibition is 6.44% (inactive).

As to `O=C1C2(Cl)C3(Cl)C4(Cl)C(Cl)(Cl)C5(Cl)C3(Cl)C1(Cl)C5(Cl)C24Cl` (stereo not given), the inhibition was 11.4% (inactive).

For `CCc1nnc(NS(=O)(=O)c2ccc(N=Cc3c(O)n(-c4ccccc4)c(=O)[nH]c3=O)cc2)s1`, the inhibition was 5.87% (inactive).

With `Cc1cc(=O)oc2c(C)c(OCC(=O)N3CCN(Cc4ccc5c(c4)OCO5)CC3)ccc12`, the inhibition was -1.14% (inactive).

Consider `Brc1ccc2c(c1)CNCc1cnnn1-2`, for which the inhibition is 0.59% (inactive).

As for `O=C1NC(=O)N(Cc2ccco2)C(=O)/C1=C\c1ccc(-c2ccc(F)cc2)o1`, the inhibition was 52.2% (active).

For `COc1ccc(N2C(=O)/C(=C/c3ccco3)C(=O)NC2=S)cc1`, the inhibition is 67.3% (active).

Turning to `O=c1[nH]c(=O)n(-c2ccccc2)c(O)c1C=NC12CN3CN(CN(C3)C1)C2`, the inhibition is 2.56% (inactive).

As to `O=c1[nH]c(=O)n(Cc2ccccc2)c(O)c1/C=N/Nc1c(F)c(F)c(F)c(F)c1F`, the inhibition was 0.55% (inactive).

Consider `COc1ccc2c(c1)[C@@]13CCCCC1[C@@H](C2)NCC3` (stereo not given in full), for which the inhibition is 37.9% (active).

Turning to `O=Cc1cn(Cc2ccc(F)cc2Cl)c2ccccc12`, the inhibition is -0.22% (inactive).

Consider `Cc1ccsc1C(=O)C1CCCN(Cc2ccc(O)cc2)C1` (stereo not given), for which the inhibition is -1.2% (inactive).

With `O=C1NC(=O)N(c2ccccc2)C(=O)/C1=C/c1ccc([N+](=O)[O-])s1`, the inhibition is 70.2% (active).

Consider `CC/C(=N\NC(=O)c1ccccc1O)c1c(O)n(Cc2ccccc2)c(=O)[nH]c1=O`, for which the inhibition is 80.1% (active).

Turning to `COc1cc(OC)cc(C(=O)NCCN2CCC3(CC2)C(=O)NCN3c2ccccc2)c1`, the inhibition was 4.12% (inactive).

As for `COc1ccc(CN2CCN(c3ccccc3F)CC2)c(OC)c1`, the inhibition is -4.43% (inactive).

In the case of `COc1ccccc1OC(=O)c1ccc(C)c(S(=O)(=O)N2CCOCC2)c1`, the inhibition was -3.22% (inactive).

Regarding `CN(C)C(=O)NC(O)C(Cl)(Cl)Cl` (stereo not given), the inhibition is -3.56% (inactive).

On to `CCC1(CC(C)c2ccccc2)C(=O)NC(=O)NC1=O` (stereo not given), for which the inhibition is 1.88% (inactive).

For `CC(C)(C)c1ccc(CN2C(=O)CN=C(c3ccccc3)c3ccccc32)cc1`, the inhibition was -3.15% (inactive).

In the case of `O=C(NC(=S)N1C[C@H]2C[C@H](C1)c1cccc(=O)n1C2)c1ccc(F)cc1`, the inhibition is 0.97% (inactive).

Consider `C[N+]1(C)CCOC(O)(c2ccc(-c3ccc(C4(O)C[N+](C)(C)CCO4)cc3)cc2)C1` (stereo not given), for which the inhibition was 3.46% (inactive).

On to `COP(=O)(Sc1ccccc1)C(Cc1ccccc1)NC(=O)OCc1ccccc1` (stereo not given), for which the inhibition was -1.61% (inactive).

In the case of `Clc1ccc([C@@H]2CC3CCC2N3)cn1` (stereo not given in full), the inhibition was 1.8% (inactive).

Regarding `Cc1cc(N2CCNC[C@@H]2C)ccc1N1CC[C@H](O)C1`, the inhibition was 3.47% (inactive).

For the compound `O=S(=O)(c1ccccc1)N1CCC2CCNC2C1` (stereo not given), the inhibition is 1.15% (inactive).

With `CCCCn1c(O)c(C(CC)=NCc2ccco2)c(=O)[nH]c1=O`, the inhibition is -0.86% (inactive).

Regarding `O=C1CC(=O)N(Cc2ccccc2)C(=O)N1CCCCCCN1C(=O)CC(=O)N(Cc2ccccc2)C1=O`, the inhibition was 68% (active).

Take `COc1ccc2[nH]c3c(c2c1)CCN[C@H]3C`: the inhibition is 3.06% (inactive).

With `COc1cccc(N2C(=O)NC(=O)/C(=C\c3ccc([N+](=O)[O-])s3)C2=O)c1`, the inhibition was 56% (active).

With `CC1=C(C(=O)Nc2ccccc2)SCCO1`, the inhibition is 5.19% (inactive).

As to `COc1ccc2c(c1)[C@]13CCCCC1C(C2)N(C)CC3` (stereo not given in full), the inhibition was 3.99% (inactive).

`CCN(CC)C(=O)[C@@H]1C=C2c3cccc4[nH]c(Br)c(c34)C[C@H]2N(C)C1`: the inhibition is 2.23% (inactive).
